Counter-ions that a name gives are not always drawn. ± gives the standard deviation of the averaged measurements.
Key:
Assay in all cases: growth (OD600 after 10 h); higher = more growth (less inhibition)
[1] = tested on: E. coli TESEC Alr+ wild-type control; settings: compound 0.1 mM; raw OD600 reference: median of DMSO wells 0.241, cell-free background 0.041
Procedure: (§1)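 TESEC Mtb Alr E. coli, or the Alr+ wild-type control, in 384-well plates with Prestwick library compounds at 0.1 mM and 1% DMSO, across arabinose induction levels of 1E3 to 1E7 nM. Growth is read as OD600 after 10 h at 37 °C in triplicate biological replicates.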

[2] = tested on: E. coli TESEC Mtb Alr; settings: compound 0.1 mM
Procedure: as §1

[3] = tested on: E. coli TESEC Mtb Asd; settings: compound 0.1 mM
Procedure: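 TESEC E. coli strains in which the native enzyme is deleted and replaced by arabinose-inducible Mtb Asd, DapB, CysH or TrpD, each grown in its selective medium. Strains were screened against the Prestwick library at 0.1 mM and 1% DMSO in 384-well format at low and high arabinose induction. Growth is read as OD600 after 10 h in triplicate.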

[4] = tested on: E. coli TESEC Alr+ wild-type control; settings: compound 0.1 mM; raw OD600 reference: median of DMSO wells 0.49, cell-free background 0.052
Procedure: (§2)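 TESEC Mtb Alr E. coli (ΔaraC ΔtolC ΔentC Δalr ΔdadX, arabinose-inducible Mtb Alr) or the Alr+ wild-type control strain, grown in defined M9-fructose medium without D-alanine in 96-well plates with Prestwick library compounds at 0.1 mM and 1% DMSO. Low Alr induction is 0.1 µM arabinose and high induction is 10 mM arabinose.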

[5] = tested on: E. coli TESEC Mtb Alr; settings: compound 0.1 mM; remark: listed apart in the source
Procedure: as §2

[6] = arabinose 1000 nM, raw OD600 reference: median of DMSO wells 0.294, cell-free background 0.041
[7] = arabinose 10000 nM, raw OD600 reference: median of DMSO wells 0.264, cell-free background 0.041
[8] = arabinose 100000 nM, raw OD600 reference: median of DMSO wells 0.201, cell-free background 0.041
[9] = arabinose 1000000 nM, raw OD600 reference: median of DMSO wells 0.193, cell-free background 0.041
[10] = arabinose 10000000 nM, raw OD600 reference: median of DMSO wells 0.146, cell-free background 0.041
[11] = arabinose induction (level): High, raw OD600 reference: median of DMSO wells 0.331, cell-free background 0.041
[12] = arabinose induction (level): Low, raw OD600 reference: median of DMSO wells 0.417, cell-free background 0.041
[13] = arabinose 100 nM, raw OD600 reference: median of DMSO wells 0.413, cell-free background 0.052
[14] = arabinose 10000000 nM, raw OD600 reference: median of DMSO wells […], cell-free background 0.052

Row | Compound | growth [1] | growth [2, 6] | growth [2, 7] | growth [2, 8] | growth [2, 9] | growth [2, 10] | growth [3, 11] | growth [3, 12] | growth [4] | growth [5, 13] | growth [5, 14]
1 | Cc1c(O)c(=O)n(-c2ccccc2)n1C [Antipyrine, 4-hydroxy] | 0.2468 ± 0.00085 | 0.289 ± 0.012 | 0.252 ± 0.0096 | 0.211 ± 0.0099 | 0.182 ± 0.004 | 0.154 ± 0.0051 | 0.338 ± 0.034 | 0.375 ± 0.01 | 0.507 ± 0.069 | 0.405 ± 0.0081 | 0.37 ± 0.033
2 | Clc1ccc(CO/N=C(\Cn2ccnc2)c2ccc(Cl)cc2Cl)c(Cl)c1 [Oxiconazole Nitrate] | 0.0527 ± 0.0022 | 0.0489 ± 0.0051 | 0.0625 ± 0.0013 | 0.0581 ± 0.003 | 0.0621 ± 0.0011 | 0.0621 ± 0.0089 | 0.0621 ± 0.001 | 0.0577 ± 0.0051 | 0.0828 ± 0.0028 | 0.095 ± 0.058 | 0.0891 ± 0.0035
3 | CC(=O)[C@H]1CC[C@H]2[C@@H]3CCC4=CC(=O)CC[C@]4(C)[C@H]3CC[C@]12C [Progesterone] | 0.139 ± 0.0043 | 0.175 ± 0.01 | 0.234 ± 0.01 | 0.145 ± 0.015 | 0.117 ± 0.0027 | 0.15 ± 0.012 | 0.143 ± 0.0076 | 0.219 ± 0.012 | – | 0.292 ± 0.059 | 0.0648 ± 0.0061
4 | CCN(CC)Cc1cc(Nc2ccnc3cc(Cl)ccc23)ccc1O [Amodiaquin dihydrochloride dihydrate] | 0.16 ± 0.0068 | 0.229 ± 0.0059 | 0.269 ± 0.003 | 0.181 ± 0.0097 | 0.102 ± 0.0085 | 0.203 ± 0.0054 | 0.179 ± 0.011 | 0.387 ± 0.051 | – | 0.4131 ± 0.00099 | 0.322 ± 0.0054
5 | CCCC1C(=O)N2C(N(C)C)=Nc3ccc(C)cc3N2C1=O (stereo unspecified) [Azapropazone] | 0.226 ± 0.0057 | 0.287 ± 0.0066 | 0.2549 ± 0.002 | 0.178 ± 0.011 | 0.158 ± 0.0037 | 0.134 ± 0.0021 | 0.195 ± 0.031 | 0.323 ± 0.064 | 0.483 ± 0.02 | 0.399 ± 0.013 | 0.301 ± 0.0094
6 | NC(=O)OCC(O)COc1ccc(Cl)cc1 (stereo unspecified) [Chlorphensin carbamate] | 0.251 ± 0.011 | 0.287 ± 0.016 | 0.2846 ± 0.0028 | 0.245 ± 0.022 | 0.2014 ± 0.002 | 0.162 ± 0.0045 | 0.364 ± 0.046 | 0.379 ± 0.024 | 0.523 ± 0.01 | 0.416 ± 0.019 | 0.366 ± 0.023
7 | COC1=CC(=O)C[C@@H](C)[C@]12Oc1c(Cl)c(OC)cc(OC)c1C2=O [Griseofulvin] | 0.223 ± 0.0068 | 0.2842 ± 0.002 | 0.2487 ± 0.002 | 0.208 ± 0.021 | 0.0853 ± 0.0022 | 0.135 ± 0.006 | 0.241 ± 0.051 | 0.385 ± 0.11 | 0.514 ± 0.041 | 0.416 ± 0.013 | 0.21 ± 0.032
8 | CC(C)[C@H]1CC[C@H](C(=O)N[C@H](Cc2ccccc2)C(=O)O)CC1 [Nateglinide] | 0.181 ± 0.0028 | 0.277 ± 0.0054 | 0.246 ± 0.019 | 0.169 ± 0.0079 | 0.114 ± 0.0027 | 0.147 ± 0.0056 | 0.229 ± 0.039 | 0.23 ± 0.021 | – | 0.22 ± 0.16 | 0.284 ± 0.009
9 | CC(=O)O[C@H]1C[C@@]2(C)[C@@H](C[C@@H](O)[C@H]3[C@@]4(C)CC[C@@H](O)[C@@H](C)[C@@H]4CC[C@@]32C)/C1=C(\CCC=C(C)C)C(=O)O [Fusidic acid sodium salt] | 0.04197 ± 0.0004 | 0.0422 ± 0.00097 | 0.0411 ± 0.001 | 0.0429 ± 0.0003 | 0.0403 ± 0.00017 | 0.04237 ± 0.00032 | 0.0498 ± 0.0038 | 0.0478 ± 0.0026 | 0.05317 ± 0.00047 | 0.11 ± 0.0058 | 0.0515 ± 0.00085

From the supplement of paper PMC9262897, “Low-cost anti-mycobacterial drug discovery using engineered E. coli” (Nature Communications, 2022)
